The source of these data is PubChem BioAssay (EPA / NIEHS).

Records with an inconclusive call do not appear. Calls of active or inactive are those of the source. The calls were made as follows: active = hit-call score of the fitted dose curve at least 0.9, where 1 is the maximum; inconclusive = response in the unintended direction; inactive = score below 0.9.

Broad substrate specificity ATP-binding cassette transporter ABCG2 (Homo sapiens), sequence (Q9UNQ0 whole entry, looked up): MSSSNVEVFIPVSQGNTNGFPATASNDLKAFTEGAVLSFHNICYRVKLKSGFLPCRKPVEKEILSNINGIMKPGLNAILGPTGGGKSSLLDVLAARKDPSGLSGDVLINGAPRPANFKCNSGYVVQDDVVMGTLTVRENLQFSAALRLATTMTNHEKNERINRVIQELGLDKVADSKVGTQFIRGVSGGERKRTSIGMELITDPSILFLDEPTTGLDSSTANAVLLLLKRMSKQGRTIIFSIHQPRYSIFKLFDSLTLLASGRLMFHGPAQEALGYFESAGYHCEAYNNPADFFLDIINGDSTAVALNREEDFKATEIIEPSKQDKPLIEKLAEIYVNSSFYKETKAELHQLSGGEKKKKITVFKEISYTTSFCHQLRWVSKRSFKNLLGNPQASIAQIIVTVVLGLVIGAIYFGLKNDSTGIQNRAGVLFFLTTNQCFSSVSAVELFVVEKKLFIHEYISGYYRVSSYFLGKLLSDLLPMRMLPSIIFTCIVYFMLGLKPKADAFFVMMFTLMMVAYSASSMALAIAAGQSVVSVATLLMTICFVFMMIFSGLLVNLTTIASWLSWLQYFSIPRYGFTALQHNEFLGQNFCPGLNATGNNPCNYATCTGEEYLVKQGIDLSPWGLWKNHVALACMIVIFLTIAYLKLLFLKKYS

Read-out in this test: Broad substrate specificity ATP-binding cassette transporter ABCG2 (Homo sapiens) (UniProt Q9UNQ0)
Kind of test: CLD_ABCG2_24hr: CellzDirect (CLD) Gene Expression Assay for ABC Transporter (ABCG2) at 24 hours (AID 2283685). The method, then:
CLD_24hr is a cell-based, multiplexed-readout assay that uses hepatocyte, a human liver primary cell, with measurements taken at 24 hours after chemical dosing in a 96-well plate.CLD_ABCG2_24hr is one of 16 assay component(s) measured or calculated from the CLD_24hr assay. It is designed to make measurements of mRNA induction, a form of inducible reporter, as detected with chemiluminescence signals by Quantitative Nuclease Protection Assay (qNPA) technology.Data from the assay component CLD_ABCG2_24hr was analyzed at the endpoint, CLD_ABCG2_24hr, in the positive analysis fitting direction relative to DMSO as the negative control and baseline of activity. Using a type of inducible reporter, gain-of-signal activity can be used to understand changes in the reporter gene as they relate to the gene ABCG2. Furthermore, this assay endpoint can be referred to as a primary readout. To generalize the intended target to other relatable targets, this assay endpoint is annotated to the transporter intended target family, where subfamily is ABC transporter.
Human hepatocyte cultures were treated daily for two consecutive days with fresh dosing solutions containing appropriate concentrations of the 320 ToxCast chemicals (chemical identities were blinded to CellzDirect and other ToxCast collaborators), vehicle control (0.2% DMSO), and positive control inducers as summarized in Table 1. Due to the large number of treatment groups and chemicals examined, the ToxCast chemicals were divided into two groups (spanning two independent cultures of hepatocytes from separate donor preparations (Hu778: ToxCast plates 1 and 2; Hu776: ToxCast plates 3 and 4). Each preparation of human hepatocyte cultures was treated with respective vehicle control, medium only control, set of six positive controls/reference chemicals for the five hepatic receptor pathways, and a subset of eight of the ToxCast chemicals (indoxacarb, pyrithiobac-sodium, norflurazon, cyhalofop-butyl, methomyl, thiram, acetochlor, and propiconazole). These replicate data, coupled with internal replicates designed within the blinded ToxCast chemical library, provided additional data to evaluate interindividual differences between hepatocyte preparations and their potential impact on chemical profiles.Cell morphology and integrity were evaluated using phase-contrast microscopy as an indicator of hepatocyte cell health (Tyson & Green, 1987). Cultures for each treatment group (i.e., media, vehicle [0.2% DMSO], positive control inducers [multiple concentrations], and the ToxCast chemicals [multiple concentrations]) were observed and cell morphology was assessed relative to vehicle control cultures at each harvest time point (0, 6, 24, or 48 h). […] Images were evaluated at the conclusion of the study to assess changes in cell integrity and account for the effects of chemical exposure on uncharacteristic changes in concentration-dependent gene expression profiles. The results from these determinations of apparent cytotoxicity were annotated (yes/no) alongside the corresponding qNPA data for reference.At the conclusion of each treatment period, hepatocyte cultures (96-well) were washed with 1 volume of HBSS, lysed by addition of 25 ul ArrayPlate lysis buffer (HTG, Tucson, AZ), and 70 ul/well of Denaturation Oil, denatured by incubation at 95C for 10 min, and frozen at approximately -70C until analysis by nuclease protection assay (qNPA) (Roberts et al., 2007). For qNPA analysis, cell lysates were thawed at 50C for approximately 30 min, qNPA probes were added, and samples were incubated at 95C for 10 min to begin the detection process by denaturing the target RNA, dissociating the duplexes and secondary structure hybridization. At the conclusion of the hybridization period, S1 nuclease reagent was added to each sample to digest all nonprotected nucleotides at 50C for 60-90 min. […]
In the case of `CCC(C)(C)C(=O)OC1=C(c2ccc(Cl)cc2Cl)C(=O)OC12CCCCC2`, the compound was classed as inactive.
Still for that read-out and setting: the entry for `COP(=S)(OC)Oc1ccc([N+](=O)[O-])cc1` is “inactive”.
For orientation: AC50 means the concentration giving half of the maximal activity seen. Regarding `CC[C@H](C)[C@H]1O[C@]2(C=C[C@@H]1C)C[C@@H]1C[C@@H](C/C=C(\C)[C@@H](O[C@H]3C[C@H](OC)[C@@H](O[C@H]4C[C@H](OC)[C@@H](O)[C@H](C)O4)[C@H](C)O3)[C@@H](C)/C=C/C=C3\CO[C@@H]4[C@H](O)C(C)=C[C@@H](C(=O)O1)[C@]34O)O2` (tested in a mixture with another compound), the half-maximal activity concentration (AC50) was 4.64 µM (active).
With `O=C(O)CCCOc1ccc(Cl)cc1Cl`, the call was inactive.
On the same count and under the same terms, with `COC(=O)c1ccccc1S(=O)(=O)NC(=O)Nc1nc(C)nc(OC)n1` the entry was “inactive”; with `C#CCN1C(=O)COc2cc(F)c(N3C(=O)C4=C(CCCC4)C3=O)cc21`, “inactive”; with `COc1nn(CSP(=S)(OC)OC)c(=O)s1`, “inactive”.
In the case of `O=C(O)COc1ccc(Cl)cc1Cl`, the outcome was inactive.
Take `CC(C)N(C(=O)COc1nnc(C(F)(F)F)s1)c1ccc(F)cc1`: the outcome was inactive.
Still for that read-out and setting: with `N#Cc1c(Cl)c(Cl)c(Cl)c(C#N)c1Cl` the entry was “inactive”; with `O=C(NC(=O)c1c(F)cccc1F)Nc1ccc(OC(F)(F)C(F)OC(F)(F)F)c(Cl)c1` (centres undefined), “inactive”; with `O=S(=O)(O)C(F)(F)C(F)(F)C(F)(F)C(F)(F)C(F)(F)C(F)(F)C(F)(F)C(F)(F)F`, “inactive”.
Still for that read-out and setting: with `Clc1ccccc1-c1nnc(-c2ccccc2Cl)nn1` the entry was “inactive”; with `[2H]C1([2H])[n+]2ccccc2-c2cccc[n+]2C1([2H])[2H]`, “inactive”; with `CCCN(CCOc1c(Cl)cc(Cl)cc1Cl)C(=O)n1ccnc1`, “inactive”.
Same read-out and setting: with `CCOc1nc(NC)nc(NC(=O)NS(=O)(=O)c2ccccc2C(=O)OC)n1` the entry was “inactive”; with `CC(C)(C)C(O)C(Oc1ccc(Cl)cc1)n1cncn1` (centres undefined), “inactive”; with `CC(C)OC(=O)Nc1cccc(Cl)c1`, “inactive”.
For the compound `ClC1C(Cl)C(Cl)C(Cl)C(Cl)C1Cl` (centres undefined), the compound was classed as inactive.
The same measure, in the same setting: with `CCN(CC)C(=O)SCc1ccc(Cl)cc1` the entry was “inactive”.
Still for that read-out and setting: the entry for `O=[N+]([O-])c1c(Cl)c(Cl)c(Cl)c(Cl)c1Cl` is “inactive”; for `COc1cc(OC)nc(NC(=O)NS(=O)(=O)c2cc(NC=O)ccc2C(=O)N(C)C)n1` it is “inactive”; for `CCS(=O)(=O)c1cccnc1S(=O)(=O)NC(=O)Nc1nc(OC)cc(OC)n1` it is “inactive”.
Same read-out and setting: with `Cc1cc(C)nc(NC(=O)NS(=O)(=O)c2ccccc2C(=O)OC2COC2)n1` the entry was “inactive”; with `CCCN(CCC)c1c([N+](=O)[O-])cc(C(F)(F)F)cc1[N+](=O)[O-]`, “inactive”; with `CCOC1Oc2ccc(OS(C)(=O)=O)cc2C1(C)C` (centres undefined), “inactive”.
In the case of `OCCOc1ccccc1`, the outcome was inactive.
Still for that read-out and setting: with `CC(C)(C)C(O)/C(=C\c1ccc(Cl)cc1Cl)n1cncn1` (centres undefined) the entry was “inactive”.
As for `C[C@H]1[C@H](c2ccc(Cl)cc2)SC(=O)N1C(=O)NC1CCCCC1`, the compound was classed as inactive.
Still for that read-out and setting: with `O=C1c2ccccc2C(=O)N1SC(Cl)(Cl)Cl` the entry was “inactive”; with `COC(=O)c1ccccc1S(=O)(=O)NC(=O)N(C)c1nc(C)nc(OC)n1`, “inactive”.
The same measure, in the same setting: the entry for `N#CN` is “inactive”.
On the same count and under the same terms, with `CN1CSC(=S)N(C)C1` the entry was “inactive”; with `CCOCN(C(=O)CCl)c1c(C)cccc1CC`, “inactive”; with `O=S1OCC2C(CO1)C1(Cl)C(Cl)=C(Cl)C2(Cl)C1(Cl)Cl` (centres undefined), “inactive”.
Take `COP(=O)(OC)OC=C(Cl)Cl`: the compound was classed as inactive.
On the same count and under the same terms, the entry for `O=[N+]([O-])/N=C1\NCCN1Cc1ccc(Cl)nc1` is “inactive”.
Still for that read-out and setting: with `O=C(O)C(F)(F)C(F)(F)C(F)(F)C(F)(F)C(F)(F)C(F)(F)C(F)(F)F` the entry was “inactive”; with `CNC(=O)Oc1ccccc1OC(C)C`, “inactive”.
